Only a selection was taken, and hits are over-represented in it overall.
STK33 kin inh – STK33 kinase inhibitors, primary screen, biochemical, luminescence, ADP-Glo, MBP substrate. Serine/threonine-protein kinase 33 (Homo sapiens), Q9BYT3. inhibition, % at 12.5 µM. 27,000 compounds, 0.44% hits; in the data active means inhibition above about 20%; inconclusive means no clear call, values can overlap the other calls
ID4 SMM – binders of human ID4 protein, primary screen, biochemical, small molecule microarray, single point; DNA-binding protein inhibitor ID-4 (Homo sapiens), P47928; calls only; 31,000 compounds, 1.2% hits; Flag-ID4 binding, fluorescence F/B; call rule not given here;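 further: a binder raises fluorescence above local background on the spot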
Target sequence (P47928 whole entry, looked up): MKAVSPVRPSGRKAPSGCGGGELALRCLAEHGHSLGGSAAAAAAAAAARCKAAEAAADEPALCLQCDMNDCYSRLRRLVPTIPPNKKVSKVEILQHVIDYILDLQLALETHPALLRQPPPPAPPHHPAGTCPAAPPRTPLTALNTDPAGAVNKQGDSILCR
* hit, by the source's call; i = inactive; ? = inconclusive; . = no result shown; + = active, no number.

SMILES	STK33 kin inh	ID4 SMM
CC(C)(C)C(=O)CSc1nnc(-c2cnccn2)s1	-2	.
Cc1coc(C)c1C(=O)CC1(O)C(=O)N(CCCC#N)c2ccccc21 (centres undefined)	5	i
Cn1c(Cc2cccc3ccccc23)nnc1SCC(=O)N1CCc2ccccc21	0	i
C[C@H]1CN([C@@H](C)CO)C(=O)c2cc(-c3cccc(F)c3)cnc2O[C@H]1CN(C)C(=O)Nc1cc(F)ccc1F	.	+
C[C@@H]1CN([C@H](C)CO)C(=O)c2cc(-c3cccc(F)c3)cnc2O[C@@H]1CN(C)C(=O)Nc1cc(F)ccc1F	.	i
CCCCc1c(-c2ccc(O)cc2)[nH]c2nccnc12	57*	i
C[C@H](CO)N1C[C@H](C)[C@@H](CN(C)Cc2ccc(C(=O)O)cc2)Oc2ccc(NC(=O)CCCN(C)C)cc2C1=O	.	i
O=C(/C=C/c1ccccc1)CC(=O)/C=C/c1ccccc1	0	.
C=C(C(=O)O)C(CCCCC(C)O)C(=O)O (centres undefined)	-2	i
COC(=O)C(NC(=O)c1ccccc1)(c1c(C)[nH]n(-c2ccccc2)c1=O)C(F)(F)F (centres undefined)	1	i
C[C@@H]1O[C@@H](O[C@H]2[C@H](OC(=O)[C@]34CCC(C)(C)C[C@H]3C3=CCC5[C@@]6(C)C[C@H](O)[C@H](O[C@@H]7O[C@H](C(=O)O)[C@@H](O)[C@H](O)[C@H]7O)[C@@](C)(CO)C6[C@H](O)C[C@@]5(C)[C@]3(C)C[C@H]4O)O[C@@H](CO)[C@@H]2O)[C@H](O)[C@H](O)[C@H]1O[C@@H]1OC[C@@H](O)[C@H](O[C@H]2OC[C@](O)(CO)[C@H]2O)[C@H]1O (some centres undefined)	-4	i
O=C(Nc1sc2c(c1C(=O)NCc1cccnc1)CCCCC2)c1ccccc1	-1	+
O/N=C/c1ccc(Cl)s1	.	i
CCOC(=O)c1c(C)sc2c(C)c(C)[nH]c12	.	i
OCCCn1c(-c2ccc(Cl)cc2)cn2c3ccccc3nc12	0	+
C=CCN1C(=O)[C@@]2(O[C@@H](CCn3cc(CCO)nn3)[C@H]([Si](C)(C)c3ccc(OC)cc3)[C@H]2C)c2cc(N3CCC3=O)ccc21	2	.
C[C@H](CO)N1C[C@H](C)[C@H](CN(C)C(=O)c2cccc(F)c2)Oc2ncc(-c3ccccc3)cc2C1=O	.	+
COc1ccc([N+](=O)[O-])cc1NC(=O)CCSc1ccc(C)cc1	1	i
COc1ccc(NC(=S)NCCc2ccccc2OC)c(OC)c1	0	+
C[C@H]1CN([C@@H](C)CO)C(=O)c2cccc(N(C)C)c2O[C@@H]1CN(C)S(=O)(=O)c1ccc(Cl)cc1	.	+
O=C1O[C@@H](c2ccccc2)[C@@H](c2ccccc2)N2[C@@H](c3ccccc3OCCO)[C@]3(C(=O)Nc4ccc(C#CC5(O)CCCCCC5)cc43)[C@@H](C(=O)Nc3nc4ccccc4s3)[C@H]12	3	.
O=c1c(O)c(-c2ccccc2)oc2cc(O)ccc12	32*	i
Cc1nn(CC(=O)Nc2ccc(O)cc2)c(C)c1[N+](=O)[O-]	0	i
C=C1C(=O)O[C@@H]2C[C@@]3(C)CC(=O)C=C(C)C3C[C@H]12 (some centres undefined)	1	.
COc1ccc(OC)c(NC(=O)c2ccc(Cl)c(S(=O)(=O)Nc3ccc(C)cc3C)c2)c1	1	i
SMILES	STK33 kin inh	ID4 SMM
Cc1c(-n2c(/C=C\c3ccc([N+](=O)[O-])o3)nc3ccccc3c2=O)c(=O)n(-c2ccccc2)n1C	-2	i
CCc1c(O)nc(SC(C)C(=O)Nc2ccc(Cl)cc2)[nH]c1=O (centres undefined)	-4	i
Cc1ccc(-c2nn(CCC(=O)Nc3cccc(Cl)c3)c(=O)c3ccccc23)cc1	-3	i
CS(=O)(=O)N(CC(=O)Nc1ccc(Br)cc1F)c1ccccc1Cl	-2	i
O=C(/C=C/c1ccccc1)c1ccc(O)cc1	27*	.
N#CC(C(=O)c1ccco1)c1nc2ccccc2[nH]1 (centres undefined)	67*	.
O=C(CSC1CC(=O)N(c2ccc(Br)cc2)C1=O)Nc1ccc(Cl)c(Cl)c1 (centres undefined)	-1	i
Cc1cc(=O)[nH]c(SCCOc2ccccc2C#N)n1	0	i
